# Records with an inconclusive call do not appear. Entries that show only a call come without a potency. Active and inactive are the calls of the source. Calls come from the whole dose curve; as a rule, active = well fitted inhibition curve with a large enough effect; inconclusive = small, poorly fitted or top-dose-only effect; inactive = no such curve, though single readings can be large or run the other way.
# Test: qHTS Screen of the MIPE 4.0 Collection Against Ewings Sarcoma (EW8) (AID 1259255); note: nearly all actives have a fitted effect of over 35% in size
# Settings: EW8 Ewing sarcoma viability, CellTiter-Glo, 48 h; series mostly up to 45.8 µM
# In short: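 After a 4 h attachment period in RPMI/5% FBS, cells were pin-dosed with test compounds; DMSO served as negative and 9.2 uM bortezomib (final) as positive control. Luminescent CellTiter-Glo signal at 48 h defined viability.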
# Potency is the fitted concentration of half-maximal effect.
row,SMILES,Potency
1,COc1cc(N2CCC(N3CCN(C)CC3)CC2)ccc1Nc1ncnc(Nc2ccccc2S(=O)(=O)C(C)C)n1,20.9 µM (active)
2,Cc1c(NC(=O)c2ccc(C(C)(C)C)cc2)cccc1-c1cn(C)c(=O)c(Nc2ccc(C(=O)N3CCOCC3)cc2)n1,20.9 µM (active)
3,O=C(NCc1ccccc1)c1csc(Nc2ccncn2)n1,20.9 µM (active)
4,COC(=O)N[C@H](C(=O)N1CCC[C@@H]1c1ncc(-c2ccc(-c3ccc(-c4cnc([C@@H]5CCCN5C(=O)[C@@H](NC(=O)OC)C(C)C)[nH]4)cc3)cc2)[nH]1)C(C)C,26.4 µM (active)
5,COc1ccc2cccc(CCNC(C)=O)c2c1,inactive
6,COC(=O)C1=CO[C@@H](O)[C@@H]2C(CO)=CC[C@@H]12,inactive
7,Nc1ncnc2ccccc12,inactive
8,Nc1ncnc2c1ncn2[C@@H]1O[C@H](CO)C[C@@H]1O,inactive
9,CN(C)CCC=C1c2ccccc2COc2ccc(CC(=O)O)cc21,inactive
10,CN[C@@H](C)C(=O)N[C@H]1CN(C(=O)CC(C)C)CC[C@H]2CC[C@@H](C(=O)NC(c3ccccc3)c3ccccc3)N2C1=O,inactive
11,NC1=N[C@@]2(c3cc(NC(=O)c4ccc(F)cn4)ccc3F)COC[C@@H]2CS1,inactive
12,O=C(Nc1c(Cl)cncc1Cl)c1ccc(OC(F)F)c(OCC2CC2)c1,inactive
13,C=C1C(=O)OC2C=C(C)CCC=C(C)CCC12 (stereo not drawn),23.5 µM (active)
14,CC=CC(=O)N(CC)c1ccccc1C,inactive
15,NS(=O)(=O)c1ccc(NC2=CC(=O)c3ccccc3C2=O)cc1,1.87 µM (active)
16,CCC(=O)O[C@]1(C(=O)CO)CC[C@H]2[C@@H]3CCC4=CC(=O)CC[C@]4(C)[C@@H]3CC[C@@]21C,inactive
17,CNC(=O)c1ccc2cc(C3(O)CCn4cncc43)ccc2c1 (stereo not drawn),inactive
18,CCCCCCCCCCCC1=C(O)C(=O)C=C(O)C1=O,inactive
19,CC1(C)S[C@H]2[C@H](NC(=O)[C@@H](N)c3ccc(O)cc3)C(=O)N2[C@@H]1C(=O)O,inactive
20,O=C(OCC#CCSc1nnc(-c2cccc3ccccc23)o1)c1cc2ccccc2s1,inactive
21,CC[C@H]1OC(=O)[C@H](C)[C@@H](O[C@H]2C[C@@](C)(OC)[C@@H](O)[C@H](C)O2)[C@H](C)[C@@H](O[C@@H]2O[C@H](C)C[C@H](N(C)C)[C@@H]2O)[C@](C)(O)C[C@@H](C)CN(C)[C@H](C)[C@@H](O)[C@]1(C)O,16.6 µM (active)
22,CC[C@H]1OC(=O)[C@H](C)C(=O)[C@H](C)[C@@H](O[C@H]2O[C@H](C)C[C@H](N(C)C)[C@@H]2O)[C@](C)(OC)C[C@@H](C)C(=O)[C@H](C)[C@H]2N(CCCCn3cnc(-c4cccnc4)c3)C(=O)O[C@]12C,20.9 µM (active)
23,O=c1ccn([C@@H]2O[C@H](CO)[C@H](O)[C@H]2O)c(=O)[nH]1,inactive
24,CC(C)C(C)C=CC(C)C1CCC2C3=CC=C4CC(O)CCC4(C)C3CCC21C (stereo not drawn),inactive
25,O=C(NC1CCOCC1)c1ccc(-c2cc(-c3cn[nH]c3-c3ccccn3)ccn2)cc1,inactive
26,CN(C[C@@H]1COCCO1)S(=O)(=O)Nc1ccc2ccc3ncc(-c4cnn(C)c4)cc3c(=O)c2c1,18.7 µM (active)
27,COc1cccc([C@@H](C)NCCCc2ccccc2Cl)c1,inactive
28,CC(=O)OC1C(C)OC(Oc2c(-c3ccc(O)cc3)oc3cc(O)cc(O)c3c2=O)C(O)C1OC(C)=O (stereo not drawn),inactive

# From PubChem BioAssay (NCATS)
